HCMV antiviral = inhibitors of human cytomegalovirus; 410,000 tested, 4.5% active; HFF cells, HCMV-luciferase reporter, 72 h; active compounds read low; activity change, negative = inhibition, % at 57.5 µM; in the data active means activity change below about -60%; inconclusive means no clear call, values can overlap the other calls; inactive means above about -39%
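Luciferase read-out from HCMV-luciferase-infected HFFs (MOI 1 PFU/cell) 72 h post infection at 37C; compounds added after 16 h cell attachment; activity normalized between buffer-only basal and Salinomycin (10uM) inhibitor controls.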
FMDV inh = antivirals against foot and mouth disease virus; 410,000 tested, 1.2% active; Potency, µM (titrated, usually from 57.9 µM), usual class: inhibitors; FMDV antiviral cell-based qHTS; calls by dose curve; tested in HEK293T cells; further: read-out not given here; nearly all actives have a fitted effect of over 45% in size
AmpC no deterg = inhibitors of E. coli AmpC beta-lactamase without detergent. P00811. AmpC nitrocefin hydrolysis, absorbance 480 nm, 0.0001% Triton. Potency, µM (doses to about 57.1 µM), hits mostly inhibitors. 330,000 tested, 0.52% active. AID 485341; further: nearly all actives have a fitted effect of over 20% in size
Target sequence (P00811 whole entry, looked up): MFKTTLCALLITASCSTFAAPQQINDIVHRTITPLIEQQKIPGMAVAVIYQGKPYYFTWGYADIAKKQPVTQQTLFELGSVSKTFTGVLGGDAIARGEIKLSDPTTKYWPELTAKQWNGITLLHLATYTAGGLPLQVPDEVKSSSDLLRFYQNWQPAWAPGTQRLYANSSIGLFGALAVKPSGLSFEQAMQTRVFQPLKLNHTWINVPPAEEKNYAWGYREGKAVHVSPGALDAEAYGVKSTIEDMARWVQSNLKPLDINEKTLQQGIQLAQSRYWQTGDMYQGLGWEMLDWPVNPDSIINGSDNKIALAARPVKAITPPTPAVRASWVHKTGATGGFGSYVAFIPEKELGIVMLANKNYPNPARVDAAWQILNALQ
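20 mM phosphate pH 7.0 + 0.01% (detergent screen) or 0.0001% Triton X-100; 5.3 nM AmpC reagent; cpd preinc 15 min RT; nitrocefin (800 uM stock) to start; A480 q20 s × 4 min; Activity was normalised to no-enzyme and no-compound control wells.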
AmpC detergent = inhibitors of E. coli AmpC beta-lactamase with detergent; P00811; Potency, µM (highest dose often 114 µM), most hits filed as inhibitors; AmpC hydrolysis of nitrocefin, absorbance 480 nm, 0.01% Triton; 370,000 tested, 0.041% active; further: nearly all actives have a fitted effect of over 25% in size
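20 mM phosphate pH 7.0 + 0.01% (detergent screen) or 0.0001% Triton X-100; 5.3 nM AmpC reagent; cpd preinc 15 min RT; nitrocefin (800 uM stock) to start; A480 q20 s × 4 min; Activity was normalised to no-enzyme and no-compound control wells.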
HCV inh = blocks hepatitis C virus | Huh7.5.1 HCVcc-Cre infection, luciferase reporter, 44 h | Potency, µM (doses to about 41.8 µM), usual class: inhibitors | 340,000 tested, 3.4% active | AID 651820
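After 44 h co-culture of compound, cells and HCVcc-Cre (~0.5 moi), substrate is added for 15 min at room temperature and luciferase measured over 15 sec. Cells were seeded at 1,000/well and pre-cultured 4 h.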
Hits are given with their value; . = inactive; ? = inconclusive; / = not tested or not shown. Shown are actives, neighbours in structure and some others; about 7.3% of the full set was active somewhere. Unless noted, the call rests on the fitted dose curve; in most records, active means well fitted curve in the direction sought with a large enough effect; inconclusive means small, poorly fitted or top-dose-only effect, or another doubt; inactive means no such curve, though single readings can be large; an effect the other way counts as inactive or inconclusive.

SMILES	HCMV antiviral	FMDV inh	AmpC no deterg	AmpC detergent	HCV inh
O=S1(=O)[C@H]2C[C@H](CO)O[C@@]2(CO)CN1Cc1ccc(-c2cccc(Cl)c2)cc1	.	.	.	/	?
CCOC(=O)c1c(NC(=O)CSc2nc3cccnc3n2C)sc(C(C)=O)c1C	/	28.2µM	.	.	?
CCOC(=O)c1c(C)[nH]c(C)c1C(=O)COc1ccc(NC(=O)c2ccco2)cc1	-64.4	.	.	.	.
Cc1cccc(C)c1Cn1c(C)c(C(=O)NCCC#N)sc1=O	.	.	/	/	/
COc1ccc(CCNC(=O)C(CC(C)C)N2Cc3ccccc3C2=O)c(OC)c1OC (stereo not given)	.	.	/	.	/
NC(=O)c1sc2nc3c(c(-c4cccs4)c2c1N)CCCCC3	-86	?	.	.	.
CCOCCCn1c(=N)c(C(=O)NC(C)c2ccccc2)cc2c(=O)n3cccc(C)c3nc21 (stereo not given)	-73	?	/	.	/
CCc1ccc(C2C(=O)c3ccccc3C2=O)cc1	.	.	/	/	.
O=C(CSc1nc2ccccc2c(=O)n1Cc1ccco1)N1CCCCCC1	?	?	.	.	11.2µM
Cc1ccc(CN2C(=O)C(O)(c3c(C)[nH]c4ccccc34)c3ccccc32)cc1 (stereo not given)	.	.	/	.	/
COc1cc(NC(=O)c2cc3cc4ccc(C)cc4nc3o2)cc(OC)c1OC	.	3.2µM	/	.	/
COc1ccc(CN2CCN(CC3CC3)CC2CCO)c(C)c1C (stereo not given)	.	.	.	.	.
COc1cc(-c2nnc(SCCOc3ccc(Cl)cc3)o2)cc(OC)c1OC	.	?	/	.	/
CNc1ccc(-c2nc(-c3ccccn3)no2)cc1[N+](=O)[O-]	.	.	/	.	/
CCc1cccc(NC(=O)c2ccc(NC(=O)N3CCSc4ncccc43)cc2)c1	.	28µM	/	.	/
O=[N+]([O-])c1cc(C(F)(F)F)cc([N+](=O)[O-])c1Sc1n[nH]c(C(F)(F)F)n1	.	6.3µM	.	.	.
COc1ccc(Nc2nc(-c3cccs3)cs2)c(OC)c1	.	.	.	?	10µM
CCn1c(-c2ccccc2F)nc2cc(C(=O)NCc3ccc(C)o3)cc(NC(C)=O)c21	/	.	/	/	/
Cc1ccccc1NC(=O)c1cccc(NC(=O)c2ccco2)c1	.	.	.	.	.
Nc1ccccc1-c1nnn(CC(=O)Nc2ccc3c(c2)OCCO3)n1	.	.	.	.	.
CN(C)c1ccc(-c2cc(O)c3ncccc3c2)cc1	-97.4	.	.	?	/
CCN1C(=O)[C@H]2[C@H]3CN=C(SC)N3[C@@](CC)(C(=O)OC)[C@H]2C1=O	.	.	.	/	.
CC(C)(C)OC(=O)[C@H](Cc1ccccc1)NC(=O)c1nc[nH]c1C(=O)N1CCN(c2ccccc2)CC1	.	.	.	.	.
CC(C)(C)OC(=O)NCc1ccc(CNC(=O)c2nc[nH]c2C(=O)N2CCc3ccccc3C2)cc1	.	40µM	.	.	?
CCSC1=C(C#N)C(c2ccccc2Cl)C(C(=O)c2cccs2)C(O)(C(F)(F)F)N1 (stereo not given)	.	?	.	.	?
SMILES	HCMV antiviral	FMDV inh	AmpC no deterg	AmpC detergent	HCV inh
CCOc1cccc(C(=O)NC(=S)Nc2ccc(N3CCN(CC)CC3)cc2)c1	.	.	.	.	?
CCN(c1cccc(C)c1)S(=O)(=O)c1ccc(-c2cc(C)no2)s1	-65	.	.	.	.
Cc1nnc(NC(=O)c2cc(S(=O)(=O)N3CCCCC3)ccc2Cl)s1	.	.	.	.	11µM
CCNC(=O)CSc1nc2cc(S(=O)(=O)Nc3ccc(OC)cc3)ccc2o1	?	.	.	.	.
O=C(NCc1cccc(Cl)c1)c1oc(=O)c2ccccc2c1-c1ccccc1	-68.7	.	/	.	/
Cc1ccc(C(=O)COC(=O)COc2ccccc2[N+](=O)[O-])s1	-101	.	.	.	.
O=C1NC(=O)/C(=C/c2cccc([N+](=O)[O-])c2)N1	.	.	.	.	.
CCOC(=O)[C@H]1[C@H]2COc3cc(OC)ccc3[C@@H]2N2C(=O)N(c3cccc(Cl)c3)C(=O)[C@@]12C	/	.	.	?	?
C/C(Cl)=C\Cn1c(NCCc2ccccc2)nc2c1c(=O)n(C)c(=O)n2C	-94.9	/	.	.	2.51µM
Nc1cccc(Nc2nc(OC(C(F)(F)F)C(F)(F)F)nc(OC(C(F)(F)F)C(F)(F)F)n2)c1	-107.2	.	.	.	?
Cc1ccc2c(c1)-c1cc(C)nn1C(c1ccc3c(c1)OCO3)N2 (stereo not given)	.	.	.	.	14.1µM
COc1ccccc1NS(=O)(=O)c1ccc(-c2cc(C)no2)s1	.	.	.	.	.
CCN1CCN(c2ccc(S(=O)(=O)N3CCCCC3)cc2NC(=O)c2ccc([N+](=O)[O-])s2)CC1	.	.	.	.	35.5µM
CCOC(=O)c1[nH]nc(-c2c(O)cc(C)cc2O)c1-c1csc(C)n1	.	.	.	.	.
CC(C)(C)c1nc2ccc(NS(=O)(=O)c3ccc(F)c(F)c3F)cc2[nH]1	-66	.	.	.	.
CCc1ccccc1N(C)S(=O)(=O)c1cc(-c2cc(C)no2)ccc1OC	.	.	.	.	14.1µM
COc1ccccc1C1CN(Cc2cccc3c2OCO3)Cc2ccccc2O1 (stereo not given)	/	.	/	/	/
COc1cc2c(cc1NC(=O)c1cccc([N+](=O)[O-])c1)oc1ccccc12	?	13µM	.	?	?
COc1cc2c(cc1OC)CN(Cc1ccc(C)s1)CC2	-95	.	.	.	.
Cn1c(=O)n(Cc2ccccc2Br)c2ccccc21	-62	.	.	.	.
COc1ccc(N2CCN(C(CNS(=O)(=O)c3cc(F)ccc3F)c3cccnc3)CC2)cc1 (stereo not given)	-107	.	.	.	.
Cc1ccc(S(=O)(=O)N(CCC(=O)N2CCOCC2)c2ccccc2)cc1	.	.	.	?	.
CCOC(=O)c1ccc(NC(=O)CC(C)n2nc(C)cc2C)cc1 (stereo not given)	.	.	/	.	/
CN(Cc1ccccc1)S(=O)(=O)c1ccc2[nH]cc(C(=O)NCC3CCCO3)c(=O)c2c1 (stereo not given)	-107.1	?	.	.	/
Cc1ccccc1OCCC(=O)OCC(=O)NCCNC(=O)COC(=O)CCOc1ccccc1C	.	.	.	?	.
SMILES	HCMV antiviral	FMDV inh	AmpC no deterg	AmpC detergent	HCV inh
CC(C)(C)OC(=O)NCCCCCNC(=O)c1ncn(Cc2ccccc2)c1C(=O)NCCCCCNC(=O)OC(C)(C)C	.	.	.	/	?
O=C(O)c1cn(-c2ccccc2)nc1-c1cccnc1	.	.	.	.	.
O=C(c1ccc(Br)cc1)N(Cc1nc2ccccc2c(=O)[nH]1)C1CCCC1	-62.4	.	.	.	?
O=C(CCn1c(=O)c2cccn2c2cccnc21)N1CCN(c2cccc(Cl)c2)CC1	.	?	.	.	11.2µM
COc1ccc(-c2c3c(nc4sc(C(=O)Nc5ccccc5)c(N)c24)CCC3)cc1	.	.	/	/	.
CC1CCCCC1Nc1ncnc2sccc12 (stereo not given)	?	.	.	.	?
